Test results from paper PMC7862700, “An all-to-all approach to the identification of sequence-specific readers for epigenetic DNA modifications on cytosine”.

Key:
Assay in all cases: DAPPL (digital affinity profiling via proximity ligation, sequencing); 10 mM Tris-HCl pH 7.5, 50 mM NaCl, 1 mM DTT, 4% glycerol, room temperature, 30 min; GST-TFs on glutathione beads, 16-mer random dsDNA library, 0.1% formaldehyde crosslink after washing; high values mean tight binding
[1] = target: T1, FEV (Homo sapiens, UniProt Q99581 1-238); settings: protein: recombinant; tags: N-terminal GST; dsDNA, one strand shown
T1 sequence: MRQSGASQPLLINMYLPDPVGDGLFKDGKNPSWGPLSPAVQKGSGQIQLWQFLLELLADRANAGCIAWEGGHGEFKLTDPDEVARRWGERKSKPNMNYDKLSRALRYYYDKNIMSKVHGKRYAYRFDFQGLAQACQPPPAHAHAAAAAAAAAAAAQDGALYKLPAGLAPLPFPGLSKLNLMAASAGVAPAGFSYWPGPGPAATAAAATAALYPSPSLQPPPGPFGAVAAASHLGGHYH
In short: (§1)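 GST fusions of human transcription factors were expressed in yeast and captured with glutathione beads. Once given DNA barcodes and pooled alongside a tag-only sample, they were incubated for 30 min at room temperature with 200 nmole of a random double-stranded 16-mer DNA library in Tris/NaCl/DTT/glycerol buffer, then washed, crosslinked (0.1% formaldehyde), proximity-ligated, PCR-amplified and sequenced on an Illumina NextSeq500. The binding signal of each hexamer is its read frequency for a factor divided by its frequency for the tag-only sample.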

[2] = target: ETV5 (Homo sapiens, UniProt P41161 1-510); settings: protein: recombinant; tags: N-terminal GST; dsDNA, one strand shown
In short: as §1

[3] = target: HSF1 (Homo sapiens, UniProt Q00613 1-529); settings: protein: recombinant; tags: N-terminal GST; chain copies: 3; dsDNA, one strand shown
In short: as §1

[4] = target: T2, SPIC (Homo sapiens, UniProt Q8N5J4 1-248); settings: protein: recombinant; tags: N-terminal GST; dsDNA, one strand shown
T2 sequence: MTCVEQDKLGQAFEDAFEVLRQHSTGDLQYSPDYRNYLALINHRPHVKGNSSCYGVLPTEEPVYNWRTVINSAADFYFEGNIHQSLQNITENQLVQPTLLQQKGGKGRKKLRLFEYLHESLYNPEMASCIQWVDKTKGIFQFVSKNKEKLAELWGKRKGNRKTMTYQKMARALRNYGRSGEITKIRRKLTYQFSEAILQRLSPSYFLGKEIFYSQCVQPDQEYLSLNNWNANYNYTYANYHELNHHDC
In short: as §1

[5] = target: ELF4 (Homo sapiens, UniProt Q99607 1-663); settings: protein: recombinant; tags: N-terminal GST; dsDNA, one strand shown
In short: as §1

[6] = target: T3, ELK4 (Homo sapiens, UniProt P28324-2 1-405); settings: protein: recombinant; tags: N-terminal GST; dsDNA, one strand shown
T3 sequence: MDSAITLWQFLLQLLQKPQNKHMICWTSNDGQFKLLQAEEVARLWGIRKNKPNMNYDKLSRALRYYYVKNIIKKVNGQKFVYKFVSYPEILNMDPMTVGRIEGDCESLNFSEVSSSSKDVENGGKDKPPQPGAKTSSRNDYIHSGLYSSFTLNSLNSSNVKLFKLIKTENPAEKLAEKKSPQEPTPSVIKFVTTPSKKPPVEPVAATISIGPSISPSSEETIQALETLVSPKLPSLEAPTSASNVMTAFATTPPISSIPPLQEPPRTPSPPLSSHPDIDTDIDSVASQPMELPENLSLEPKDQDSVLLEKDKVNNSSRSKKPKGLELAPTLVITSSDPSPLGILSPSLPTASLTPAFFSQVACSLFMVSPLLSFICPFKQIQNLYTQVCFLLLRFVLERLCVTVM
In short: as §1

[7] = target: T4, ETV2 (Homo sapiens, UniProt O00321 1-342); settings: protein: recombinant; tags: N-terminal GST; dsDNA, one strand shown
T4 sequence: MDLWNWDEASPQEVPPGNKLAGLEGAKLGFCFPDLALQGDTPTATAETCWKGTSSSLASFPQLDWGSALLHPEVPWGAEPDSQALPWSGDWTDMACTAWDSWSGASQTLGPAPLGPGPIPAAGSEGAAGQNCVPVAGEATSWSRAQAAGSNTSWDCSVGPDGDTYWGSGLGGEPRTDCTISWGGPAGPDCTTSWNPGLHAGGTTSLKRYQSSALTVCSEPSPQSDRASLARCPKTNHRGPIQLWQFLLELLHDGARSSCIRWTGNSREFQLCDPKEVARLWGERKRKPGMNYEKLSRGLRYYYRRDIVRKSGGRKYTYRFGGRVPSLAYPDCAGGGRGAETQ
In short: as §1

[8] = target: T5, ELF3 (Homo sapiens, UniProt P78545 1-371); settings: protein: recombinant; tags: N-terminal GST; dsDNA, one strand shown
T5 sequence: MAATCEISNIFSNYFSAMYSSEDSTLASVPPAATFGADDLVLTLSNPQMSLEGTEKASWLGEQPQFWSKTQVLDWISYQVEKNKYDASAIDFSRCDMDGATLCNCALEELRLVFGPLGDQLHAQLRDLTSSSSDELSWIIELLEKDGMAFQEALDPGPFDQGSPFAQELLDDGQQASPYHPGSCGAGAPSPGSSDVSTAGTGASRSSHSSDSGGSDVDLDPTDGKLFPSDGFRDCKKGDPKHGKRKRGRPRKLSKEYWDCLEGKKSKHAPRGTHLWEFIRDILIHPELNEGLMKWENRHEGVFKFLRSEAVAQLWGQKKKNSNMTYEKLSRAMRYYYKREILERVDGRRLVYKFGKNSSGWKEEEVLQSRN
In short: as §1

[9] = target: CRX (Homo sapiens, UniProt O43186 1-299); settings: protein: recombinant; tags: N-terminal GST; dsDNA, one strand shown
In short: as §1

[10] = target: ETV1 (Homo sapiens, UniProt P50549 1-477); settings: protein: recombinant; tags: N-terminal GST; dsDNA, one strand shown
In short: as §1

Chain of ETV1 (P50549 whole entry): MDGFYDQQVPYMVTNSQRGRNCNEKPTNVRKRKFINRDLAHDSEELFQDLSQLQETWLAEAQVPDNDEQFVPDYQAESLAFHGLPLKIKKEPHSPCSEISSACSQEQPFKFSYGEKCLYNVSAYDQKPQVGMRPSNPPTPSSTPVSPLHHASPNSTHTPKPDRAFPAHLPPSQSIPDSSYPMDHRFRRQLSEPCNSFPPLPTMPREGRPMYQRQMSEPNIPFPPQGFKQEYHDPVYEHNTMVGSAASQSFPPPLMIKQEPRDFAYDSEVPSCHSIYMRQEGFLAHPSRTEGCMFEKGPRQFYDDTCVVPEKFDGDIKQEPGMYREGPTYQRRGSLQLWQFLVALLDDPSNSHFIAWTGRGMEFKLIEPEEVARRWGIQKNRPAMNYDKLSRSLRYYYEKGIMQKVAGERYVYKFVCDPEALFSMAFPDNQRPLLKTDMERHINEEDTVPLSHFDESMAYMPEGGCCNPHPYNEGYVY
Chain of ETV5 (P41161 whole entry): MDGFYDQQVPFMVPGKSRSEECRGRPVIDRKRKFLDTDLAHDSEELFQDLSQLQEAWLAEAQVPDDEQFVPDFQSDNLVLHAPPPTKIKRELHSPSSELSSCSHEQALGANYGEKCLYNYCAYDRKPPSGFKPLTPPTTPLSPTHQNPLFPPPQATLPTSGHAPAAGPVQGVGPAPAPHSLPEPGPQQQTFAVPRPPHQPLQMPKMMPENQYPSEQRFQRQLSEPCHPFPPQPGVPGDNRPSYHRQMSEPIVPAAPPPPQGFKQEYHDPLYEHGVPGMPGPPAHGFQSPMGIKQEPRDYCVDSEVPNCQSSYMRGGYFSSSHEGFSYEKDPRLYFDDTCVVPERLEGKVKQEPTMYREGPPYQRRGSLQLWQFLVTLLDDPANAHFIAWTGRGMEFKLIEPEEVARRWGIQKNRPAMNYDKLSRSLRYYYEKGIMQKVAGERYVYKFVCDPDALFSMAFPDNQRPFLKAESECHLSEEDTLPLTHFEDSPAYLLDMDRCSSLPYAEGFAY
Chain of HSF1 (Q00613 whole entry): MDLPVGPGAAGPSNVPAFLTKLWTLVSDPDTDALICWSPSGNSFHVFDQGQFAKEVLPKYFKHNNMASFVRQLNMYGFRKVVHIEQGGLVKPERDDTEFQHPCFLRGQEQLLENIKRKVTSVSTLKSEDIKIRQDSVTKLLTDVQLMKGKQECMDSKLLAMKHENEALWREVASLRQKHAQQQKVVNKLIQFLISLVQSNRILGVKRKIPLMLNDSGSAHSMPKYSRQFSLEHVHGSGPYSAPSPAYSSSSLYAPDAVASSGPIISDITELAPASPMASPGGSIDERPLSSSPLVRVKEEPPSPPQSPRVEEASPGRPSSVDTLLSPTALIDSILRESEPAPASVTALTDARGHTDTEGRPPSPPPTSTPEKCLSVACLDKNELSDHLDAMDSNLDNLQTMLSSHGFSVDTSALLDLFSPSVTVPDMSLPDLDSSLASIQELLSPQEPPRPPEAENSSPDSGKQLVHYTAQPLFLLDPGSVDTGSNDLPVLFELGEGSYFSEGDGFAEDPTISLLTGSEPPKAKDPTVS
Chain of CRX (O43186 whole entry): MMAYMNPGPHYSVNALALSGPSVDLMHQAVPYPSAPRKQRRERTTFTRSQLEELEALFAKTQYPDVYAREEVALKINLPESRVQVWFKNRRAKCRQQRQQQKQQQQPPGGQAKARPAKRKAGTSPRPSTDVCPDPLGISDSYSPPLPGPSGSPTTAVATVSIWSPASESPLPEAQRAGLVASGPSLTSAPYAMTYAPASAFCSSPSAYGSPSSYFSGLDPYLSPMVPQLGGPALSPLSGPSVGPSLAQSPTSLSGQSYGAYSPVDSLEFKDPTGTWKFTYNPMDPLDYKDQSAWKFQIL
Chain of ELF4 (Q99607 whole entry): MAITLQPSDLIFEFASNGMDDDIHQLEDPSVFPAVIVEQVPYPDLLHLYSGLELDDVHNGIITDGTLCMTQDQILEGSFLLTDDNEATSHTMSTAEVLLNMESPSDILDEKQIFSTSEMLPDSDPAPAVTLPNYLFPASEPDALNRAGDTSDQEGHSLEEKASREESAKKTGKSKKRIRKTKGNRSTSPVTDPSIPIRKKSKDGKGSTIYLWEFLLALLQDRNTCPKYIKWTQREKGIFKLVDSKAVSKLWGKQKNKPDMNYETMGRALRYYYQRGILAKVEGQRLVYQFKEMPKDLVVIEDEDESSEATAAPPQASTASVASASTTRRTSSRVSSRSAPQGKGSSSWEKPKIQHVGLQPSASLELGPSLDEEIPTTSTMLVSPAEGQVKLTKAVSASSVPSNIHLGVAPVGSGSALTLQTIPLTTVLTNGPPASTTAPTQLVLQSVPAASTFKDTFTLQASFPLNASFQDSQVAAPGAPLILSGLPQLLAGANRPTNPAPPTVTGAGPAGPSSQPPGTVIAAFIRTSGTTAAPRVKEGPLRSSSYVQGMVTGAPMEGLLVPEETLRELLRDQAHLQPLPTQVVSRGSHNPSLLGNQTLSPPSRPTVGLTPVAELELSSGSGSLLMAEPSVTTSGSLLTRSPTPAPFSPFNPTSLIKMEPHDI

Q: How did the binding signal [1] turn out when GCTTCT was run?
A: 1.41 fold enrichment (6-mer frequency, TF over GST control)

Q: What about the binding signal [2] of the same sequence?
A: 1.57 fold enrichment (6-mer frequency, TF over GST control)

Q: And the binding signal [3]?
A: 2.32 fold enrichment (6-mer frequency, TF over GST control)

Q: And the binding signal [4]?
A: 1.48 fold enrichment (6-mer frequency, TF over GST control)

Q: What about the binding signal [5] of the same sequence?
A: 1.6 fold enrichment (6-mer frequency, TF over GST control)

Q: What about the binding signal [6] of the same sequence?
A: 1.4 fold enrichment (6-mer frequency, TF over GST control)

Q: What about the binding signal [7] of the same sequence?
A: 1.46 fold enrichment (6-mer frequency, TF over GST control)

Q: What about the binding signal [8] of the same sequence?
A: 1.25 fold enrichment (6-mer frequency, TF over GST control)

Q: What about the binding signal [9] of the same sequence?
A: 1.81 fold enrichment (6-mer frequency, TF over GST control)

Q: What about the binding signal [10] of the same sequence?
A: 1.42 fold enrichment (6-mer frequency, TF over GST control)

Q: For CTCCGA, which binding signal [1] is on record?
A: 1.4 fold enrichment (6-mer frequency, TF over GST control)

Q: And the binding signal [2]?
A: 1.3 fold enrichment (6-mer frequency, TF over GST control)

Q: What about the binding signal [3] of the same sequence?
A: 1.49 fold enrichment (6-mer frequency, TF over GST control)

Q: And the binding signal [4]?
A: 1.51 fold enrichment (6-mer frequency, TF over GST control)

Q: What about the binding signal [5] of the same sequence?
A: 1.41 fold enrichment (6-mer frequency, TF over GST control)

Q: What about the binding signal [6] of the same sequence?
A: 1.36 fold enrichment (6-mer frequency, TF over GST control)

Q: And the binding signal [7]?
A: 1.19 fold enrichment (6-mer frequency, TF over GST control)

Q: What about the binding signal [8] of the same sequence?
A: 1.2 fold enrichment (6-mer frequency, TF over GST control)

Q: And the binding signal [9]?
A: 1.3 fold enrichment (6-mer frequency, TF over GST control)

Q: What about the binding signal [10] of the same sequence?
A: 1.24 fold enrichment (6-mer frequency, TF over GST control)

Q: With AATTAG as the sequence, how does the binding signal [1] read?
A: 1.07 fold enrichment (6-mer frequency, TF over GST control)

Q: What about the binding signal [2] of the same sequence?
A: 1.12 fold enrichment (6-mer frequency, TF over GST control)

Q: And the binding signal [3]?
A: 1.39 fold enrichment (6-mer frequency, TF over GST control)

Q: What about the binding signal [4] of the same sequence?
A: 1.08 fold enrichment (6-mer frequency, TF over GST control)

Q: What about the binding signal [5] of the same sequence?
A: 1.15 fold enrichment (6-mer frequency, TF over GST control)

Q: And the binding signal [6]?
A: 1.14 fold enrichment (6-mer frequency, TF over GST control)

Q: And the binding signal [7]?
A: 1.12 fold enrichment (6-mer frequency, TF over GST control)

Q: And the binding signal [8]?
A: 1.13 fold enrichment (6-mer frequency, TF over GST control)

Q: What about the binding signal [9] of the same sequence?
A: 1.69 fold enrichment (6-mer frequency, TF over GST control)

Q: What about the binding signal [10] of the same sequence?
A: 1.14 fold enrichment (6-mer frequency, TF over GST control)

Q: What does the source list for TGCGAT?
A: binding signal [1]: 1.08 fold enrichment (6-mer frequency, TF over GST control); binding signal [2]: 1.1 fold enrichment (6-mer frequency, TF over GST control); binding signal [3]: 1.23 fold enrichment (6-mer frequency, TF over GST control); binding signal [4]: 1.3 fold enrichment (6-mer frequency, TF over GST control); binding signal [5]: 1.2 fold enrichment (6-mer frequency, TF over GST control); binding signal [6]: 1.2 fold enrichment (6-mer frequency, TF over GST control); binding signal [7]: 1.17 fold enrichment (6-mer frequency, TF over GST control); binding signal [8]: 1.03 fold enrichment (6-mer frequency, TF over GST control); binding signal [9]: 1.43 fold enrichment (6-mer frequency, TF over GST control); binding signal [10]: 1.06 fold enrichment (6-mer frequency, TF over GST control)

Q: TTTGAC was tested. Which binding signal [1] did it give?
A: 1.37 fold enrichment (6-mer frequency, TF over GST control)

Q: And the binding signal [2]?
A: 1.5 fold enrichment (6-mer frequency, TF over GST control)

Q: What about the binding signal [3] of the same sequence?
A: 1.35 fold enrichment (6-mer frequency, TF over GST control)

Q: What about the binding signal [4] of the same sequence?
A: 1.3 fold enrichment (6-mer frequency, TF over GST control)

Q: What about the binding signal [5] of the same sequence?
A: 1.47 fold enrichment (6-mer frequency, TF over GST control)

Q: And the binding signal [6]?
A: 1.41 fold enrichment (6-mer frequency, TF over GST control)

Q: And the binding signal [7]?
A: 1.5 fold enrichment (6-mer frequency, TF over GST control)

Q: And the binding signal [8]?
A: 1.39 fold enrichment (6-mer frequency, TF over GST control)

Q: What about the binding signal [9] of the same sequence?
A: 1.37 fold enrichment (6-mer frequency, TF over GST control)

Q: And the binding signal [10]?
A: 1.42 fold enrichment (6-mer frequency, TF over GST control)

Q: CGTTCG was tested. Which binding signal [1] did it give?
A: 1.1 fold enrichment (6-mer frequency, TF over GST control)

Q: And the binding signal [2]?
A: 1.2 fold enrichment (6-mer frequency, TF over GST control)

Q: What about the binding signal [3] of the same sequence?
A: 1.43 fold enrichment (6-mer frequency, TF over GST control)

Q: What about the binding signal [4] of the same sequence?
A: 1.16 fold enrichment (6-mer frequency, TF over GST control)

Q: And the binding signal [5]?
A: 1.32 fold enrichment (6-mer frequency, TF over GST control)

Q: And the binding signal [6]?
A: 1.22 fold enrichment (6-mer frequency, TF over GST control)

Q: And the binding signal [7]?
A: 1.44 fold enrichment (6-mer frequency, TF over GST control)

Q: And the binding signal [8]?
A: 1.08 fold enrichment (6-mer frequency, TF over GST control)

Q: And the binding signal [9]?
A: 1.04 fold enrichment (6-mer frequency, TF over GST control)

Q: What about the binding signal [10] of the same sequence?
A: 1.19 fold enrichment (6-mer frequency, TF over GST control)

Q: CTTCCA was tested. Which binding signal [1] did it give?
A: 1.43 fold enrichment (6-mer frequency, TF over GST control)

Q: And the binding signal [2]?
A: 1.46 fold enrichment (6-mer frequency, TF over GST control)

Q: What about the binding signal [3] of the same sequence?
A: 2.18 fold enrichment (6-mer frequency, TF over GST control)

Q: And the binding signal [4]?
A: 1.44 fold enrichment (6-mer frequency, TF over GST control)

Q: And the binding signal [5]?
A: 1.33 fold enrichment (6-mer frequency, TF over GST control)

Q: What about the binding signal [6] of the same sequence?
A: 1.45 fold enrichment (6-mer frequency, TF over GST control)

Q: What about the binding signal [7] of the same sequence?
A: 1.37 fold enrichment (6-mer frequency, TF over GST control)

Q: What about the binding signal [8] of the same sequence?
A: 1.49 fold enrichment (6-mer frequency, TF over GST control)

Q: And the binding signal [9]?
A: 1.42 fold enrichment (6-mer frequency, TF over GST control)

Q: And the binding signal [10]?
A: 1.48 fold enrichment (6-mer frequency, TF over GST control)

Q: How did the binding signal [1] turn out when TTCTGC was run?
A: 1.39 fold enrichment (6-mer frequency, TF over GST control)

Q: What about the binding signal [2] of the same sequence?
A: 1.46 fold enrichment (6-mer frequency, TF over GST control)

Q: What about the binding signal [3] of the same sequence?
A: 1.57 fold enrichment (6-mer frequency, TF over GST control)

Q: And the binding signal [4]?
A: 1.37 fold enrichment (6-mer frequency, TF over GST control)

Q: What about the binding signal [5] of the same sequence?
A: 1.52 fold enrichment (6-mer frequency, TF over GST control)

Q: What about the binding signal [6] of the same sequence?
A: 1.65 fold enrichment (6-mer frequency, TF over GST control)

Q: And the binding signal [7]?
A: 1.26 fold enrichment (6-mer frequency, TF over GST control)

Q: And the binding signal [8]?
A: 1.54 fold enrichment (6-mer frequency, TF over GST control)

Q: And the binding signal [9]?
A: 1.36 fold enrichment (6-mer frequency, TF over GST control)

Q: And the binding signal [10]?
A: 1.45 fold enrichment (6-mer frequency, TF over GST control)
